Results on 22 molecules are retold here after PubChem BioAssay.

SMILES strings stand for the structures. For part of these data: Potency and affinity values are given separately. Active and inactive are the calls of the source.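 Rule for the calls, unless noted: active = fitted half-maximal concentration within 10 nM to 100 µM, steepness 0.5 to 2, significant signal drop, low assay interference; inactive = the rest.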

The target of test [1] is GTPase HRas (Homo sapiens) (UniProt P01112). The test can be described thus: Ras wt fluorescent GTP loading blockade – biochemical, wildtype, multiplex bead flow cytometry, dose response (AID 1335). Particulars: bead-based flow cytometry, Bodipy-GTP binding to GST-Ras; at 100 µM (top of the series) unless noted. (Flow cytometry measures light scatter and fluorescence of single cells or particles in a stream.)
Chain of GTPase HRas (Homo sapiens) (P01112 whole entry, looked up): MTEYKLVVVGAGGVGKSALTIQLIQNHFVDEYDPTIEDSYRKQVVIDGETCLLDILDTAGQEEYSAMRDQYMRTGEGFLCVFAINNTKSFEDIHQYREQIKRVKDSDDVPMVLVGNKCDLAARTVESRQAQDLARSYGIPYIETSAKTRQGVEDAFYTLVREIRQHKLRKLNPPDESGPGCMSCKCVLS

Test [2] has as its system Ras-related protein Rab-7a (dog), GTP binding. The test can be described thus: blockers of fluorescent GTP binding to Rab7 – biochemical, wildtype, multiplex bead flow cytometry, dose response (AID 1336; call rule not given here).
Test [3] has as its target Ras-related C3 botulinum toxin substrate 1 (Homo sapiens) (UniProt P63000). Put plainly: inhibition of wildtype Rac1 nucleotide loading – biochemical, multiplex bead flow cytometry, dose response (AID 1340;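 active = dose curve with midpoint inside tested range, moderate steepness, plateau gap beyond fit error, low compound glow and bead-link interference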). Particulars: GST-Rac1 beads, Bodipy-FL-GTP binding; at 100 µM (top of the series) unless noted.
Test [4] addresses GTPase HRas (Homo sapiens) (UniProt P01112). The test can be described thus: blockade of GTP loading onto mutant Ras – biochemical, activated mutant, multiplex bead flow cytometry, dose response (AID 1341;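 active = dose-response curve with midpoint inside the tested range, moderate steepness, significant amplitude and little compound fluorescence or bead-attachment interference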;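 note: GST-tagged constitutively activated Ras mutant immobilized on beads and multiplexed with other GTPases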).
The target of test [5] is Cell division control protein 42 homolog (Homo sapiens) (UniProt P60953). The test can be described thus: inhibition of fluorescent GTP binding to wildtype Cdc42 – biochemical, multiplex bead flow cytometry, Bodipy-FL-GTP, dose response (AID 1334;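 active = fitted half-maximal concentration within the tested range, moderate curve steepness, significant signal drop, and little compound fluorescence or bead-linkage interference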). Particulars: bead-based flow cytometry, Bodipy-FL-GTP binding to GST-Cdc42; at 100 µM (top of the series) unless noted.
Chain of Cell division control protein 42 homolog (Homo sapiens) (P60953 whole entry, looked up): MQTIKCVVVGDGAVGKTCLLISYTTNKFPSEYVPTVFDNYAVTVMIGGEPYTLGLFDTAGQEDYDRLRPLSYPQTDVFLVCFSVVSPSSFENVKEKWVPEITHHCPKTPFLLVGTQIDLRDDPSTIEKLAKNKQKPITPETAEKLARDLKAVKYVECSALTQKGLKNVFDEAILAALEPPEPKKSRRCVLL

In the case of `O=C(NCc1cccs1)c1cccnc1C(=O)O`, the GTP binding, percent of control in test [1] was determined as 84.2%. The result in test [2] and in test [4] was inactive. The molecule further came in with a GTP binding signal, raw median fluorescence (lower = inhibition) (MCF (arbitrary fluorescence units)) in test [3] of 0.

As to `Cc1ccc(-n2c(-c3cnccn3)n[nH]c2=S)c(Br)c1`, in test [5], the fluorescence, percent of control (lower = inhibition) was found to be 23.2%. The molecule further displayed a GTP binding, percent of control in test [1] of 60.1%. For the same molecule, the molecule was classed as inactive in test [2] and in test [4]. In test [3], this molecule yielded a GTP binding signal, raw median fluorescence (lower = inhibition) (MCF (arbitrary fluorescence units)) of 190.

Turning to `Cc1cccc(N=Cc2[nH]c3ccc(Br)c(Cl)c3c2O)c1`, in test [3], the GTP binding signal, raw median fluorescence (lower = inhibition) (MCF (arbitrary fluorescence units)) was determined as 240.

`Cc1ccc(C)c(OCCn2cc(C(=O)O)c3ccccc32)c1` showed a fluorescence, percent of control (lower = inhibition) in test [5] of 47.5%. This molecule displayed a GTP binding, percent of control in test [1] of 91.6%. For the same molecule, the call in test [2] and in test [4] was inactive. The molecule also came in with a GTP binding signal, raw median fluorescence (lower = inhibition) (MCF (arbitrary fluorescence units)) in test [3] of 304.

`O=C(O)c1ccccc1Sc1ncnc2sc3c(c12)CCC3` returned a GTP binding, percent of control in test [1] of 118%. The molecule was called inactive in test [4].

In turn, `N#Cc1c(-c2ccccc2)nc(SCC(=O)Nc2ccccc2)[nH]c1=O` returned a GTP binding, percent of control in test [1] of 47.2%.

As to `CCCc1nc2c(=O)n(C)c(=O)nc-2n(C)n1`, the GTP binding, percent of control in test [1] came to 84.4%. The outcome in test [2] and in test [4] was inactive.

The molecule `O=C(O)c1ccccc1NCCc1ccc(Cl)cc1` came in with a GTP binding, percent of control in test [1] of 87%. The molecule was classed as inactive in test [4].

The molecule `Cc1cn2c(nc(=O)c3cccnc32)s1` showed a GTP binding signal, raw median fluorescence (lower = inhibition) (MCF (arbitrary fluorescence units)) in test [3] of 126.

For `CCOc1ccc(/C=C2\SC(N3CCc4ccccc4C3)=NC2=O)cc1`, the GTP binding, percent of control in test [1] was 59.8%. Moreover, the molecule was classed as inactive in test [4].

Turning to `Cc1cc(C(=O)Cn2nc(C(=O)O)c3ccccc3c2=O)c(C)n1-c1ccc(OC(F)F)cc1`, in test [5], the fluorescence, percent of control (lower = inhibition) stood at 28.1%. Also, the GTP binding, percent of control in test [1] stood at 75.5%. Moreover, the call in test [2] and in test [4] was inactive.

With `COC(=O)c1cccnc1SCCc1ccccc1`, the GTP binding, percent of control in test [1] worked out at 125%. Also, the GTP binding signal, raw median fluorescence (lower = inhibition) (MCF (arbitrary fluorescence units)) in test [3] came out at 72.5. Besides, in test [4], the call was inactive.

Molecule `CCOc1ccccc1-c1c2cc(O)c(=O)cc-2oc2cc(O)c(O)cc12` displayed a GTP binding signal, raw median fluorescence (lower = inhibition) (MCF (arbitrary fluorescence units)) in test [3] of 184.

In test [3], `CC(=O)Oc1ccc2c(c1)Oc1cc(OC(C)=O)ccc1C21OC(=O)c2ccccc21` registered a GTP binding signal, raw median fluorescence (lower = inhibition) (MCF (arbitrary fluorescence units)) of 720.

In test [1], `CC(=O)c1ccc(C#CC(=O)c2ccc([N+](=O)[O-])cc2)cc1` gave a GTP binding, percent of control of 204%. The molecule was called inactive in test [2] and in test [4]. The GTP binding signal, raw median fluorescence (lower = inhibition) (MCF (arbitrary fluorescence units)) in test [3] was found to be 55.9.

As for `CC1CCN(c2ncccc2C(=O)O)CC1`, in test [3], the GTP binding signal, raw median fluorescence (lower = inhibition) (MCF (arbitrary fluorescence units)) worked out at 407.

For `CS(=O)(=O)c1ccc(C(=O)OCC(=O)NC(=O)C2CCCCC2)cc1[N+](=O)[O-]`, the GTP binding, percent of control in test [1] amounted to 76.2%. Besides, the call in test [2] and in test [4] was inactive. In addition, in test [3], the GTP binding signal, raw median fluorescence (lower = inhibition) (MCF (arbitrary fluorescence units)) is 200.

Turning to `CCOC(=O)c1c(NC(=O)N/N=C/c2ccccc2OCC)sc(C(C)=O)c1C`, the GTP binding signal, raw median fluorescence (lower = inhibition) (MCF (arbitrary fluorescence units)) in test [3] turned out to be 238.

Consider `CCc1ccc(NS(=O)(=O)c2ccc3[nH]cc(C(=O)N4CCc5ccccc54)c(=O)c3c2)cc1`, for which the GTP binding, percent of control in test [1] stood at 62.6%. The result in test [2] and in test [4] was inactive. The molecule also came in with a GTP binding signal, raw median fluorescence (lower = inhibition) (MCF (arbitrary fluorescence units)) in test [3] of 167.

With `O=S(=O)(c1cccc(-c2nnc(SCc3ccc(Cl)cc3)o2)c1)N1CCCCC1`, the GTP binding signal, raw median fluorescence (lower = inhibition) (MCF (arbitrary fluorescence units)) in test [3] came to 182.

In test [1], `COc1ccc(-c2cc(C#N)nc(N3CCNCC3)n2)cc1` displayed a GTP binding, percent of control of 153%. Further, the molecule was called inactive in test [2] and in test [4]. For the same molecule, the GTP binding signal, raw median fluorescence (lower = inhibition) (MCF (arbitrary fluorescence units)) in test [3] was determined as 182.

Regarding `Cc1cc(C)c(C)c(C(=O)c2ccccc2C(=O)O)c1C`, in test [1], the GTP binding, percent of control is 122%. Also, the call in test [2] and in test [4] was inactive.
